Test results published in PubChem BioAssay AID1159580 (chemical genetic matrix, 2015).
The whole screen tested about 5,500 compounds, of which about 2,000 (36%) were called active. Not shown: some 18% with an inconclusive outcome. Rule as the data show it: active = normalized growth mostly below about 0.91 (no sharp cut-off); inconclusive = no clear call, values can overlap the other calls; inactive = mostly above about 0.92. The list shows a part of the results.

Assay: chemical genetic growth profiling, strain panel (AID 1159580);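 also: tested at 20 µM; growth read once vehicle control cultures reached saturation at 30 °C; 1 = growth at the plate median or of vehicle wells; lower values mean less growth of the strain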
Details: growth OD

Measured: normalized growth

NCC(O)CC(=O)O (centres undefined)
inactive: S. cerevisiae deletion strains, locus YKL009W, strain mrt4, hits give low values 0.991 | S. cerevisiae deletion strains, locus YKL068W, hits give low values 0.999 | S. cerevisiae deletion strains, locus YKL085W, strain MDH1 (second series), hits give low values 1 | S. cerevisiae deletion strains, locus YKL085W, strain MDH1, hits give low values 1 | S. cerevisiae deletion strains, locus YKL160W, strain elf1, hits give low values 1.02 | S. cerevisiae deletion strains, locus YKL190W, strain CNB1, hits give low values 1.02 | S. cerevisiae deletion strains, locus YKR001C, strain vps1, hits give low values 1 | S. cerevisiae deletion strains, locus YKR026C, strain gcn3, hits give low values 0.959 | S. cerevisiae deletion strains, locus YKR091W, strain srl3, hits give low values 0.974 | S. cerevisiae deletion strains, locus YLL001W, strain dnm1, hits give low values 0.987 | S. cerevisiae deletion strains, locus YLL026W, hits give low values 0.996 | S. cerevisiae deletion strains, locus YLL041C, strain sdh2, hits give low values 1 | S. cerevisiae deletion strains, locus YLR027C, strain aat2, hits give low values 0.97 | S. cerevisiae deletion strains, locus YLR039C, strain RIC1, hits give low values 1.04 | S. cerevisiae deletion strains, locus YLR058C, strain SHM2, hits give low values 1.02 | S. cerevisiae deletion strains, locus YLR102C, strain apc9, hits give low values 1 | S. cerevisiae deletion strains, locus YLR113W, strain HOG1, hits give low values 0.976 | S. cerevisiae deletion strains, locus YLR221C, strain rsa3, hits give low values 1.01 | S. cerevisiae deletion strains, locus YLR258W, strain gsy2, hits give low values 1 | S. cerevisiae deletion strains, locus YLR262C, strain YPT6 (second series), hits give low values 1 | S. cerevisiae deletion strains, locus YLR262C, strain YPT6, hits give low values 1.03 | S. cerevisiae deletion strains, locus YLR268W, strain sec22, hits give low values 0.998 | S. cerevisiae deletion strains, locus YLR320W, strain mms22, hits give low values 1 | S. cerevisiae deletion strains, locus YLR330W, strain CHS5, hits give low values 1.01 | S. cerevisiae deletion strains, locus YLR342W, strain FKS1 (second series), hits give low values 1.02 | S. cerevisiae deletion strains, locus YLR342W, strain FKS1, hits give low values 0.968 | S. cerevisiae deletion strains, locus YLR357W, strain rsc2, hits give low values 0.972 | S. cerevisiae deletion strains, locus YLR370C, strain arc18, hits give low values 0.973 | S. cerevisiae deletion strains, locus YLR371W, strain rom2, hits give low values 1 | S. cerevisiae deletion strains, locus YLR384C, strain iki3, hits give low values 0.979 | S. cerevisiae deletion strains, locus YLR418C, strain cdc73, hits give low values 0.988 | S. cerevisiae deletion strains, locus YML016C, strain PPZ1, hits give low values 1.01 | S. cerevisiae deletion strains, locus YML032C, strain rad52, hits give low values 1.01 | S. cerevisiae deletion strains, locus YML120C, strain ndi1, hits give low values 0.994 | S. cerevisiae deletion strains, locus YML124C, strain tub3, hits give low values 1 | S. cerevisiae deletion strains, locus YMR058W, strain fet3, hits give low values 0.972 | S. cerevisiae deletion strains, locus YMR078C, strain ctf18, hits give low values 1 | S. cerevisiae deletion strains, locus YMR125W, strain sto1, hits give low values 0.958 | S. cerevisiae deletion strains, locus YMR129W, hits give low values 0.978 | S. cerevisiae deletion strains, locus YMR205C, strain PFK2, hits give low values 0.965 | S. cerevisiae deletion strains, locus YMR223W, strain ubp8, hits give low values 1 | S. cerevisiae deletion strains, locus YMR231W, strain pep5, hits give low values 0.968 | S. cerevisiae deletion strains, locus YMR263W, strain SAP30, hits give low values 1.01 | S. cerevisiae deletion strains, locus YMR307W, strain GAS1, hits give low values 0.988 | S. cerevisiae deletion strains, locus YNL067W, strain RPL9B, hits give low values 1.01 | S. cerevisiae deletion strains, locus YNL071W, strain lat1, hits give low values 0.981 | S. cerevisiae deletion strains, locus YNL128W, strain TEP1, hits give low values 1.02 | S. cerevisiae deletion strains, locus YNL183C, strain NPR1, hits give low values 0.931 | S. cerevisiae deletion strains, locus YNL209W, strain ssb2, hits give low values 0.985 | S. cerevisiae deletion strains, locus YNL233W, strain BNI4, hits give low values 1.04 | S. cerevisiae deletion strains, locus YNL248C, strain rpa49, hits give low values 1.02 | S. cerevisiae deletion strains, locus YNL250W, strain rad50, hits give low values 0.99 | S. cerevisiae deletion strains, locus YNL271C, strain bni1, hits give low values 0.992 | S. cerevisiae deletion strains, locus YNL298W, strain CLA4, hits give low values 0.992 | S. cerevisiae deletion strains, locus YNL307C, strain MCK1, hits give low values 1.01 | S. cerevisiae deletion strains, locus YNL322C, strain KRE1 (second series), hits give low values 0.958 | S. cerevisiae deletion strains, locus YNL322C, strain KRE1, hits give low values 1.02 | S. cerevisiae deletion strains, locus YNR049C, strain mso1, hits give low values 0.983 | S. cerevisiae deletion strains, locus YNR052C, strain pop2, hits give low values 1 | S. cerevisiae deletion strains, locus YOL006C, strain TOP1, hits give low values 0.988 | S. cerevisiae deletion strains, locus YOL012C, strain htz1 0.788 | S. cerevisiae deletion strains, locus YOL147C, strain pex11, hits give low values 1 | S. cerevisiae deletion strains, locus YOR001W, strain rrp6, hits give low values 1.02 | S. cerevisiae deletion strains, locus YOR061W, strain CKA2, hits give low values 1.01 | S. cerevisiae deletion strains, locus YOR069W, strain VPS5, hits give low values 1.01 | S. cerevisiae deletion strains, locus YOR070C, strain gyp1, hits give low values 0.991 | S. cerevisiae deletion strains, locus YOR080W, strain dia2, hits give low values 0.979 | S. cerevisiae deletion strains, locus YOR083W, strain WHI5, hits give low values 1.03 | S. cerevisiae deletion strains, locus YOR106W, strain vam3, hits give low values 0.978 | S. cerevisiae deletion strains, locus YOR136W, strain idh2, hits give low values 1 | S. cerevisiae deletion strains, locus YOR144C, strain elg1, hits give low values 0.999 | S. cerevisiae deletion strains, locus YOR184W, strain ser1, hits give low values 1 | S. cerevisiae deletion strains, locus YOR231W, strain MKK1, hits give low values 1.02 | S. cerevisiae deletion strains, locus YOR265W, strain rbl2, hits give low values 0.989 | S. cerevisiae deletion strains, locus YOR270C, strain vph1, hits give low values 0.987 | S. cerevisiae deletion strains, locus YOR290C, strain snf2, hits give low values 0.938 | S. cerevisiae deletion strains, locus YOR316C, strain cot1, hits give low values 1.01 | S. cerevisiae deletion strains, locus YPL051W, strain arl3, hits give low values 1.02 | S. cerevisiae deletion strains, locus YPL078C, strain atp4, hits give low values 0.998 | S. cerevisiae deletion strains, locus YPL106C, strain sse1, hits give low values 0.985 | S. cerevisiae deletion strains, locus YPL240C, strain hsp82, hits give low values 1 | S. cerevisiae deletion strains, locus YPL241C, strain CIN2, hits give low values 1.01 | S. cerevisiae deletion strains, locus YPL256C, strain CLN2, hits give low values 1.01 | S. cerevisiae deletion strains, locus YPR119W, strain clb2, hits give low values 0.996 | S. cerevisiae deletion strains, locus YPR141C, strain kar3, hits give low values 0.994 | S. cerevisiae deletion strains, locus YPR163C, strain tif3, hits give low values 0.993 | S. cerevisiae deletion strains, locus YPR167C, strain met16, hits give low values 0.995 | S. cerevisiae deletion strains, strain wtn01, hits give low values 0.99 | S. cerevisiae strains, strain wild type, hits give low values 1.02
